Measured values published in PubChem BioAssay AID1851 (National Center for Advancing Translational Sciences (NCATS), 2009).
Several values for one entry are separate records, joined by “and”; a condition that tells them apart may be missing. Identical values can stand only once. About 4,000 (25%) of roughly 16,000 compounds were called active. Another 26% or so got no clear call; they are omitted. Calls come from the whole dose curve; as a rule, active = well fitted curve in the direction sought with a large enough effect; inconclusive = small, poorly fitted or top-dose-only effect, or effect the other way; inactive = no such curve, though single readings can be large or run the other way. These entries were drawn from the full list.

biological target: Cytochrome P450 2C9 (Homo sapiens) (UniProt P11712); assay: Cytochrome panel assay with activity outcomes; settings: recombinant CYP, pro-luciferin dealkylation, luminescence, p450-cyp2c9; series mostly up to 57.1 µM; activity, negative = inhibition: at the top concentration
% is set by controls: 0 for no effect and ±100 for the full control effect.

Chain of Cytochrome P450 2C9 (Homo sapiens) (P11712 whole entry, looked up): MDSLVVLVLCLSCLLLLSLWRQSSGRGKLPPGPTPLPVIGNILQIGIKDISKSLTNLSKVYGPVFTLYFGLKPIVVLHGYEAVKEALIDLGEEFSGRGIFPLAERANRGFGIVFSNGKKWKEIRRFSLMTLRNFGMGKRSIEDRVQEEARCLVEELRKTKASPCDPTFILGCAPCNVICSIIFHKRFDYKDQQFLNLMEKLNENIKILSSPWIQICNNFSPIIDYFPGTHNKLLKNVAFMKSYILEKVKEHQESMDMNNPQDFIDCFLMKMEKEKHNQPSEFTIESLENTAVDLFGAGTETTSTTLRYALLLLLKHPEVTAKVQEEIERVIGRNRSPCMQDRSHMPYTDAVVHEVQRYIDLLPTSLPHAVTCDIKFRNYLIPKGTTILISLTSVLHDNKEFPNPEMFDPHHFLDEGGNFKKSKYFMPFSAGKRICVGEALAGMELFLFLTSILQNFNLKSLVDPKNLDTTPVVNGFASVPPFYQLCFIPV

SMILES	activity, negative = inhibition	AC50
CC1CN(C2CCN(C(=O)c3cccc(Cl)c3)CC2)CC(C)O1 (centres undefined)	-23.4% (inactive)	
OC[C@@H]1O[C@@H](n2cnc3c(NC4CCCCC4)ncnc32)[C@@H](O)[C@H]1O	-26.3% (inactive)	
Cc1ccc(S(=O)(=O)N[C@H]2COC(=O)C/C=C\[C@H](C)[C@@H](NS(=O)(=O)c3ccc(C)cc3)COC(=O)C/C=C\[C@@H]2C)cc1	-6.21% [at 11.4 µM] (inactive)	
COc1ccc(Oc2ncc3nc(CCc4ccccc4)c(=O)n(CCC#N)c3n2)cc1		10 µM (active)
O=C(c1ccc2c(c1)OCCO2)C1CCN(S(=O)(=O)c2ccccc2F)CC1	-25.3% (inactive)	
CC1CCN(C(=O)Nc2ccc3nsnc3c2)CC1		15.8 µM (active)
COc1ccccc1CN(Cc1cc2cc3c(cc2[nH]c1=O)OCCO3)Cc1nnnn1Cc1ccco1		12.6 µM (active)
O=C(N/N=C/c1ccc2cccc(OCc3ccccc3)c2n1)c1ccc(Br)cc1		3.55 µM (active)
C[C@@H]1CN2[C@H](c3ccc(Br)cc3)[C@H](C)CC[C@H]2C(=O)O1	-3.17% [at 11.4 µM] (inactive)	
COc1cc2c(cc1OC)C(CCN)=NCC2	-3.31% [at 11.4 µM] (inactive)	
Nc1nc(Br)c2c(F)cccc2c1-c1ccc(F)cc1		2.51 µM (active)
Cc1cc(=O)[nH]c(SCC(=O)Nc2nc3c(s2)CCCC3)n1		15.8 µM (active)
C[C@@H]1O[C@@H](O)[C@@H](O)[C@H](O)[C@H]1O	0.774% [at 11.4 µM] (inactive)	
COc1ccc(C(=O)N2CCC3(CC2)CN(C(=O)Nc2ccccc2)C3)cc1	0.0177% (inactive)	
Clc1ccc(Cn2c(CN3CCCC3)nc3ccccc32)cc1	-38.8% [at 25.6 µM] (inactive)	
CN(C)Cc1ccccc1-c1nc(NCc2ccccc2)c2ccccc2n1	-6.5% [at 2.29 µM] (inactive)	
CCOc1ccc(-n2c(SCC(=O)Nc3ccc(OC)cc3OC)nc3c(c2=O)SCC3)cc1		4.47 µM (active)
COc1cc2c(cc1OC)-c1cc(=Nc3c(C)cc(C)cc3C)n(C)c(=O)n1CC2		1.26 µM (active)
CCCCn1c(SCC(=O)N2CCCC2)nc2c1c(=O)n(C)c(=O)n2C	-14.8% (inactive)	
COc1ccc(C2=NC(C(F)(F)F)(C(F)(F)F)c3c(n(C)c(=O)n(C)c3=O)N2)cc1		8.91 µM (active)

SMILES	activity, negative = inhibition	AC50
CC(C)N(Cc1ccccc1)S(=O)(=O)c1n[nH]c(C(C)(C)C)n1		3.98 µM (active)
O=C(O)c1nn(-c2ccc(Cl)cc2)c2c1C(=O)c1ccccc1C2=O	-5.15% [at 11.4 µM] (inactive)	
N#Cc1cccc(NC(=O)N2CCCC3(CCN(C(=O)c4cnccn4)CC3)C2)c1	3.77% (inactive)	
CN(C)c1ccc(-c2cncnc2NCc2ccccc2)cc1	-13.6% [at 2.29 µM] (inactive)	
O=C(COc1ccc(-c2ccccc2)cc1)N/N=C/c1ccccc1Br		4.47 µM (active)
Cc1cc(Br)ccc1NC(=O)CCSc1ccccc1		8.91 µM (active)
COc1cccc(-c2ccc3ncnc(N4CCN(C)CC4)c3c2)c1	-5.64% [at 2.29 µM] (inactive)	
O=C(Nc1ccccc1)N1CCCC2(CCNCC2)C1	-8.65% (inactive)	
O=C(c1ccco1)N1CCC2(CCN(Cc3ccccc3)CC2)CC1	6.93% (inactive)	
COc1ccc2[nH]cc(CCNc3nc(-c4ccccc4CN(C)C)nc4ccccc34)c2c1	10.1% [at 2.29 µM] (inactive)	
O=C(/C=C/c1ccc2ccccc2c1)c1ccoc1	5.04% (inactive)	
COc1cccc(Cn2c(=O)c(-c3cccs3)nc3cnc(N4CCNCC4)nc32)c1		12.6 µM (active)
COc1ccc(CNc2ccnc(-c3ccccc3CN(C)C)n2)c(OC)c1	10.2% [at 2.29 µM] (inactive)	
C=CCNCCOCCOc1ccc(C)cc1[N+](=O)[O-]	-25.4% (inactive)	
COCCn1c(=O)c(-c2ccc(OC)cc2)nc2cnc(Nc3cccc(OC)c3)nc21	-14.5% (inactive)	
Cc1cc(Oc2ccc(-c3ccccc3)cc2)nc(N2CCOCC2)n1		3.98 µM (active)
O=C(Nc1cccc(NC(=O)N2CCN(c3ccccc3)CC2)c1)N1CCN(c2ccccc2)CC1		7.94 µM (active)
CCC(=O)Nc1ccc(NC(=O)CSc2nnnn2-c2cccnc2)cc1C	-19.7% (inactive)	
COc1ccc([N+](=O)[O-])cc1COc1ccc2c(-c3ccccc3)cc(=O)oc2c1		7.08 µM (active)
C=CC1=C(C(=O)O)N2C(=O)[C@@H](NC(=O)/C(=N\OCC(=O)O)c3csc(N)n3)[C@@H]2SC1	6.6% [at 25.6 µM] (inactive)	

SMILES	activity, negative = inhibition	AC50
O=C(O)c1cc2c(o1)CCC/C2=N\O	-26.6% (inactive)	
CC(=O)OC[C@@H]1O[C@H](C/C=N\O[C@@H]2O[C@H](COC(C)=O)[C@@H](OC(C)=O)[C@H](OC(C)=O)[C@H]2OC(C)=O)C=C[C@@H]1OC(C)=O	4.96% [at 11.4 µM] (inactive)	
CC(C)n1cc(/C=C2/SC(=O)N(CC(=O)Nc3ccc4c(c3)OCO4)C2=O)c2ccccc21		3.98 µM (active)
CC(=O)N1CCC2(CCN(Cc3ccncc3)CC2)CC1	-25% (inactive)	
Cc1cc(C(=O)CSc2nnc(-c3ccccc3)o2)c(C)n1CC1COc2ccccc2O1 (centres undefined)		3.55 µM (active)
CC(=O)N1CCC2(CCCN(Cc3ccccc3)C2)CC1	-9.6% (inactive)	
O=C(c1cccc(F)c1)N1CCC2(CCCN(c3ncccn3)C2)CC1		15.8 µM (active)
CN1CCN(c2ncc3nc(-c4cccc(C#N)c4)c(=O)n(CCC#N)c3n2)CC1	-17.2% (inactive)	
CCn1c(SCC(=O)Nc2sc3c(c2C(N)=O)CCC(C)C3)nnc1-c1ccco1 (centres undefined)		3.16 µM (active)
C[C@]12CC[C@H]3c4ccc(O)cc4CC[C@@H]3[C@H]1C/C(=N/O)[C@H]2O	21.3% [at 11.4 µM] (inactive)	
COc1ccc2c(c1)CCC1C2CC[C@]2(C)[C@H](NCCCCCCN3C(=O)C=CC3=O)CC[C@@H]12 (some centres undefined)	11.1% (inactive)	
CN1CCN(Cc2nc3cccc4c3c([n+]2[O-])-c2ccccc2-4)CC1	-11.8% [at 11.4 µM] (inactive)	
CNc1cc(-c2ccccc2C)ncn1	21.7% [at 2.29 µM] (inactive)	
CC(C)NC(=O)N1CC2(CCN(C(=O)c3ccncc3)CC2)C1	-25.4% (inactive)	
CC[C@@H]1CC(=O)N(SC[C@H](N)C(=O)O)C1=O	10.2% [at 11.4 µM] (inactive)	
CC1CCN(CC[C@H]2CCCN2S(=O)(=O)c2cccc(O)c2)CC1	-3.33% (inactive)	
O=C(O)C1=C/C(=C(/c2ccccc2)c2cc(C(=O)O)c(O)c3ccccc23)c2ccccc2C1=O	1.25% [at 11.4 µM] (inactive) and -1.88% [at 11.4 µM] (inactive)	
CCOC(=O)CCN1C(=O)[C@H]2[C@H]3[C@H](O)[C@H](O)C/C(=N/OC[C@@H](O)COCc4ccco4)[C@@H]3CC[C@@H]2C1=O	-5.27% [at 11.4 µM] (inactive)	
O=c1c(-c2ccc(O)cc2)coc2cc(O)cc(O)c12	-21.8% (inactive)	
